KB-3-1 cytotox: kills parental KB-3-1 adenocarcinoma cells | KB-3-1 viability, CellTiter-Glo ATP luminescence, 72 h | Potency, µM (series often up to 46.1 µM), most hits filed as cytotoxic | 400,000 tested, 1.4% active | AID 1347075; further: on the % scale 0 is the no-effect control and ±100 the full control effect; nearly all actives have a fitted effect of over 60% in size
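Parental KB-3-1 adenocarcinoma cells in phenol-red-free DMEM with 10% FBS were pin-treated with compounds at several concentrations, incubated 72 h at 37 °C, and viability read by CellTiter-Glo luminescence; concentration-effect curves were fitted after normalization.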
SW480 rerep: induces DNA re-replication in SW480 colon adenocarcinoma cells | 340,000 tested, 1.8% active | SW480 DNA re-replication, Hoechst DNA content imaging, 48 h | Potency, µM (top dose mostly 46.1 µM), without a hit: top-dose re-replication activation, most hits filed as activators; further: % of control where 0% means no effect; nearly all actives have a fitted effect of over 55% in size
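Quantitative HTS format with DMSO vehicle controls; 48 hr drug incubation at 37 C, then 40 min Hoechst staining and scanning imager measurement at 405 nm excitation.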
MCF10A rerep: inducers of DNA re-replication in MCF 10A breast cells | 350,000 tested, 2.9% active | MCF 10A DNA re-replication, Hoechst nuclear intensity, 48 h | AID 624296 | Potency, µM (top dose mostly 46.1 µM), for the others: at the top dose activity, positive = re-replication, usual class: activators; further: % of control where 0% means no effect; nearly all actives have a fitted effect of over 50% in size
KB-V1 cytotox: kills drug-selected multidrug resistant KB-V1 cells; KB-V1 MDR cells viability, CellTiter-Glo, 72 h; Potency, µM (titrated, usually from 46.1 µM), actives largely listed as cytotoxic; 400,000 tested, 3.4% active; AID 1347076; further: on the % scale 0 is the no-effect control and ±100 the full control effect; nearly all actives have a fitted effect of over 60% in size
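Compound-treated KB-V1 multidrug-resistant cells, 72 h, 37 degrees C; viability by CellTiter-Glo. Fitted qHTS curves give the values.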
ELG1 DNA repair: blocks ELG1-dependent DNA repair in HEK293T cells; Potency, µM (highest dose often 46.1 µM), without a hit: at the top dose activity change, negative = inhibition, most hits filed as inhibitors; HEK293T ELG1-luciferase reporter, luminescence, 16 h; DNA damage induced by 5-fluorouridine; 330,000 tested, 2.3% active; AID 504467; further: on the % scale 0 is the no-effect control and ±100 the full control effect; nearly all actives have a fitted effect of over 55% in size
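DMSO vehicle served as the neutral condition. Each well held 2,000 cells given 5-fluorouridine plus compound; after 16 hr at 37 °C/5% CO2, ONE-Glo was added and luciferase measured 30 min later.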
The depositor's hits bear a star; i = inactive; ? = inconclusive; / = no result given. Sampled rows, rich in hits. Any-hit rate of the full collection: about 8.1%. The call rests on the fitted dose curve; in most records, active means well fitted curve in the direction sought with a large enough effect; inconclusive means small, poorly fitted or top-dose-only effect, or another doubt; inactive means no such curve, though single readings can be large; an effect the other way counts as inactive or inconclusive. Potency means the concentration at half of the fitted maximal effect.

SMILES | KB-3-1 cytotox | SW480 rerep | MCF10A rerep | KB-V1 cytotox | ELG1 DNA repair
CCCCN1C(=O)/C(=C2/Sc3ccccc3N2C)S/C1=N\c1ncn[nH]1 | ? | 14.6µM* | 14.6% | ? | ?
O=C(c1cccc(F)c1)N1CCc2ccccc21 | i | 1.4% | 0.184µM* | i | 8.1%
O=C(CCNC(=O)c1ccc(Cl)cc1)Nc1ccc(S(=O)(=O)N2CCOCC2)cc1 | i | -10.6% | 16.2% | i | 11.7%
CCn1c(Cn2nnc(-c3ccccc3)n2)nnc1SCC(=O)Nc1cccc(C(C)=O)c1 | i | ? | 20.6µM* | i | ?
Cc1cccc(OCCn2cc(/C=N/NC(=O)c3ccncc3)c3ccccc32)c1 | ? | 11.3% | ? | ? | 20.6µM*
c1ccc(-c2csc3ncnc(N4CCc5ccccc5C4)c23)cc1 | ? | ? | ? | 16.4µM* | ?
CN(C)CCC(=O)C(Cc1ccccc1)c1ccccc1 (configuration not stated) | i | ? | 4.11µM* | ? | /
Cc1cc(C)c(C(=O)OCC(=O)Nc2cccc(S(=O)(=O)N3CCCCC3)c2)c(C)c1 | i | -0.7% | 20.0% | i | ?
Cc1c(C(=O)Nc2ccccc2-c2ccccc2)cccc1[N+](=O)[O-] | i | -12.3% | 17.9% | 14.6µM* | -5.9%
O=C(O)CCC1(CCC(=O)O)CCCC(CCC(=O)O)(CCC(=O)O)C1=O | i | 6.1% | -1.7% | i | /
CN(C)S(=O)(=O)n1cc(/C=C(\NC(=O)c2ccccc2Cl)C(=O)NCCCn2ccnc2)c2ccccc21 | i | -44.0% | ? | ? | 20.6µM*
O=C(Cn1nnc(-c2ccccc2-n2cnnn2)n1)c1ccccc1 | i | -20.1% | 18.4µM* | i | 4.2%
C=CCC[C@H](Cc1ccc(F)cc1)C(=O)OC[C@@H](Cc1c[nH]c2ccccc12)NC(=O)[C@@H](CC=C)CC(=O)N(CCO)Cc1ccccc1 | ? | ? | ? | ? | 25.9µM*
O=C(c1ccc2c(=O)n(Cc3ccc(Cl)cc3)c(=S)[nH]c2c1)N1CCCC1 | i | 30.7% | ? | i | 3.1%
COc1ccc(NC(=O)C(NC(=O)Cc2cccs2)c2ccccc2)cc1 (configuration not stated) | i | -0.8% | 14.1% | 11.6µM* | 7.6%
COC(=O)c1ccc2c(c1C(=O)OC)CN(S(=O)(=O)C(C)(C)C)[C@@H]2CCO | i | -38.5% | -4.1% | i | /
COCCCNC(=O)c1ccc(-n2nc(C(F)(F)F)cc2-c2cccs2)cc1 | i | -6.5% | 3.1% | ? | ?
OCC(O)C(O)C(O)CO (configuration not stated) | / | -11.4% | -1.6% | / | /
CCN(CC)S(=O)(=O)c1ccc(OC)c(NC(=S)Nc2ccc(C)c(C)c2)c1 | i | ? | ? | 18.4µM* | -11.0%
Cc1ccccc1CN1CCN(C(=O)c2cc(-c3ccncc3)nc3ccccc23)CC1 | i | 1.2% | 23.4% | ? | 8.5%
CCc1ccc(NC(=O)CN(C)S(=O)(=O)c2ccc3c(c2)c(=O)n(C)c(=O)n3C)cc1 | i | / | / | i | /
Clc1ccc(Nc2nnc(Cc3ccncc3)c3ccccc23)cc1 | / | 8.2% | -0.1% | / | /
CN1CCN(C(=O)Nc2cccc(-c3ccccc3)c2)CC1 | i | 16.4µM* | ? | i | -5.2%
O=C(CNC(=O)c1ccc(Cl)cc1)OCc1cc(=O)n2ccsc2n1 | i | / | / | i | /
CC1=Nc2ccccc2/C1=C/c1ccc(N(C)C)cc1 | i | / | / | i | /
OCCN1CCN(c2nc(NCc3ccco3)c3ccccc3n2)CC1 | i | ? | ? | i | -4.1%
CCc1ccccc1NC(=O)c1nc2nc(C)cc(C(F)F)n2n1 | i | / | / | i | /

Screens from PubChem.
